Results with a measured potency or affinity are listed apart. Active and inactive are the calls of the source. No rule for the calls is given here.
assay: COV434 cell viability loss – plate reader, dry powder, SA7, cytotoxicity control for PAX8 inhibitor project, dose response (AID 743145); settings: series mostly up to 35 µM

Structure (SMILES)	outcome
Cc1ccccc1OCC(=O)Nc1cccc(C(=O)O)c1	inactive
C[C@H](CO)N1C[C@H](C)[C@H](CN(C)C(=O)Nc2ccc(-c3cccs3)cc2)OCc2cnnn2CCCC1=O	inactive
COc1cccc(C#Cc2ccc([C@H]3[C@@H](C#N)N(C(=O)c4ccccn4)[C@@H]3CO)cc2)c1	inactive
CC(=O)N1CCOc2ccc(S(=O)(=O)N3CCN(c4cccc(C(F)(F)F)c4)CC3)cc21	inactive
CCc1cnc(N2[C@@H](C#N)[C@@H](c3ccc(C#CC(C)C)cc3)[C@@H]2CO)s1	inactive
O=C1/C(=C/c2cccc(Br)c2)SC(=S)N1CCC(=O)N(CCO)c1ccccc1	inactive
O=C(CCS(=O)(=O)c1ccccc1)Nc1nc2ccc(F)cc2s1	inactive
COc1cccc(C#Cc2ccc([C@@H]3[C@@H](C#N)N(C(=O)C4CCCC4)[C@@H]3CO)cc2)c1	inactive
O=C(CN1C(=O)c2ccccc2S1(=O)=O)c1ccc(Cl)cc1Cl	inactive
C[C@@H]1CN([C@H](C)CO)C(=O)CCCn2cc(nn2)CO[C@H]1CN(C)C(=O)Nc1ccc(-c2cccs2)cc1	inactive
C[C@H]1CN([C@@H](C)CO)C(=O)CCCn2nncc2CO[C@@H]1CN(C)C(=O)Nc1ccc(-c2cccs2)cc1	inactive
C[C@H](CO)N1C[C@H](C)[C@@H](CN(C)S(=O)(=O)c2ccc(-c3ccccc3)cc2)OCc2cn(nn2)CCCC1=O	inactive
N#C[C@H]1[C@@H](c2ccc(C#CC3CCCCC3)cc2)[C@@H](CO)N1S(=O)(=O)c1ccccc1	inactive
C[C@@H]1CN([C@@H](C)CO)S(=O)(=O)c2ccc(C#C[C@@H](C)O)cc2O[C@H]1CN(C)Cc1ccc(-c2ccccc2)cc1	inactive

From PubChem BioAssay AID743145 (Broad Institute, 2013)
